# Reference: PubChem BioAssay (NCATS)
# Inconclusive results are not listed. Active and inactive are the calls of the source. Calls follow the shape of the dose curve; as a rule, active = well fitted inhibition curve with a large enough effect; inconclusive = small, poorly fitted or top-dose-only effect; inactive = flat fitted curve, though single readings scatter.
# Tested on: CRL-7250
# Assay: Cytotoxic Profiling of Annotated Libraries Using Quantitative High-Throughput Screening (AID 1296008); also: nearly all actives have a fitted effect of over 60% in size
# Conditions: Five cell lines viability, CellTiter-Glo ATP luminescence, 48-72 h; max response: stronger effect = lower value
# Method in brief: (§1)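 Compounds were pin-transferred onto cells and incubated 48 or 72 hr at 37 degree Celsius, 95% humidity. CellTiter-Glo was added, plates sat 10 min at room temperature, then ATP-coupled luminescence was imaged as the viability read-out.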
# % is scaled to controls: 0 for no effect and ±100 for the full control effect; potency is read from the fitted curve at half-maximal effect.
SMILES,max response,outcome,Potency
C/C1=C\CCC(C)CCO[C@@H]2O[C@H](CO[C@@H]3OC[C@H](O)[C@H](O)[C@H]3OC1=O)[C@@H](O)[C@H](O)[C@H]2O (stereo partly drawn),-2.22% (inactive),–,–
C[C@H]1CC(=O)Nc2cccc(-c3cnn(C(C)(C)C)c3)c2N1,-2.99% (inactive),–,–
Cc1cccc(Oc2cnc(=O)[nH]c2)c1,–,inactive,–
CC(=O)N[C@H]1[C@H](O[C@H]2CC[C@@]3(C)C(CC[C@]4(C)C3CC=C3[C@@H]5CC(C)(C)CC[C@]5(C(=O)OC5OCC(O)C(O)C5O)CC[C@]34C)C2(C)C)O[C@H](COC2OC(C)C(O)C(OC3OC(C)C(O)C(O)C3O)C2O)[C@@H](O)[C@@H]1O (stereo partly drawn),-6.06% (inactive),–,–
COc1ccc(-c2c(-c3cc(C(=O)O)ccn3)ncn2C)cc1,4.8% (inactive),–,–
COc1cc2oc(-c3ccc(O)cc3O)cc2c(OC)c1CC=C(C)C,-1.99% (inactive),–,–
CC(C)[C@@H]1C(=O)N(S(C)(=O)=O)[C@@H]2CCN(C(=O)/C=C/CN3CCCCC3)[C@H]21,–,inactive,–
O=C(Nc1c(-c2cccs2)nc2ccccn12)c1ccc(Cl)cc1,–,inactive,–
C[C@@H]1O[C@@H](O[C@@H]2[C@@H](O)[C@H](O[C@H]3[C@H](O[C@H]4CC[C@@]5(C)C(CC[C@]6(C)C5CC=C5[C@@H]7CC(C)(C)CC[C@]7(C(=O)O[C@@H]7O[C@H](CO)[C@@H](O)[C@H](O)[C@H]7O[C@@H]7O[C@@H](C)[C@H](O[C@@H]8O[C@@H](C)[C@H](O)[C@@H](O)[C@H]8O)[C@@H](O)[C@H]7O)CC[C@]56C)[C@@]4(C)CO)O[C@H](C(=O)O)[C@@H](O)[C@@H]3O)O[C@H](CO)[C@H]2O)[C@H](O)[C@H](O)[C@H]1O (stereo partly drawn),–,inactive,–
CC[C@H]1OC(=O)[C@](C)(F)C(=O)[C@H](C)[C@@H](O[C@@H]2O[C@H](C)C[C@H](N(C)C)[C@H]2O)[C@](C)(OC)C[C@@H](C)C(=O)[C@@H](C)[C@H]2N(CCCCn3cc(-c4cccc(N)c4)nn3)C(=O)O[C@]12C,-0.28% (inactive),–,–
CC1(C)CC2C(O)c3cocc3CC(C)(O)C2C1 (stereo not drawn),0.847% (inactive),–,–
CC1OC(OC2C(CO)OC(OCC3OC(OC(=O)C45CCC(C)(C)CC4C4=CCC6C7(C)CCC(OC8OC(CO)C(O)C(OC9OC(CO)C(O)C(O)C9O)C8O)C(C)(C)C7CCC6(C)C4(C)CC5)C(O)C(O)C3O)C(O)C2O)C(O)C(O)C1OC1OC(CO)C(O)C(O)C1O (stereo not drawn),-0.747% (inactive),–,–
COCCOc1cnc2ccn([C@H](C)c3nnc4c(F)cc(-c5cnn(C)c5)cn34)c(=O)c2c1,–,inactive,–
CCOc1cc2ncc(C#N)c(Nc3ccc(F)c(Cl)c3)c2cc1NC(=O)/C=C/CN(C)C,–,–,651 nM (active)

# Tested on: HEK293
# Assay: as above
# Conditions: Five cell lines viability, CellTiter-Glo ATP luminescence, 48-72 h; max response: stronger effect = lower value
# Method in brief: as §1
SMILES,max response,Potency
CC(=O)O[C@H]1CC[C@H](C)[C@@]2(C)[C@H](OC(C)=O)c3c(C)coc3C(=O)[C@H]12,-27.7% (inactive),–
CC1(C)CCC2(C(=O)OC3OC(CO)C(O)C(O)C3O)CCC3(C)C(=CCC4C5(C)CCC(OC6OC(C(=O)O)C(OC7OC(CO)C(O)C(O)C7O)C(OC7OC(CO)C(O)C(O)C7O)C6O)C(C)(C)C5CCC43C)C2C1 (stereo not drawn),4.12% (inactive),–
O=S(=O)(NC1CCC(c2cc(F)ccc2F)(S(=O)(=O)c2ccc(Cl)cc2)CC1)C(F)(F)F (stereo not drawn),-4.12% (inactive),–
CS(=O)(=O)N(CC(=O)NCC1CC1)c1cc(C(F)(F)F)ccc1Cl,0.809% (inactive),–
CC(=O)O[C@@H]1[C@H](O[C@@H]2O[C@@H](CO)[C@H](O)[C@H]2O)[C@@H](O[C@@H]2O[C@@H](C)[C@H](O[C@@H]3OC[C@@H](O)[C@H](O)[C@H]3O)[C@@H](O)[C@H]2O)[C@H](OC(=O)[C@]23CCC(C)(C)C[C@H]2C2=CCC4[C@@]5(C)CC[C@H](O[C@@H]6O[C@H](C(=O)O)[C@@H](O)[C@H](O)[C@H]6O[C@@H]6O[C@H](CO)[C@H](O)[C@H](O)[C@H]6O)[C@@](C)(C=O)C5CC[C@@]4(C)[C@]2(C)CC3)O[C@@H]1C (stereo partly drawn),-1.69% (inactive),–
CC1(C)CCCC2(C)C(CO)C(CO)=CCC12 (stereo not drawn),-4.79% (inactive),–
C/C=C(/COC(=O)/C(C)=C/C)C(=O)OC(CC)c1ccc(OC)c(OC)c1 (stereo not drawn),4.08% (inactive),–
CCCN1CCN(c2ccc(C(=O)NC3(C(=O)NCC#N)CCCCC3)cc2)CC1,-5.14% (inactive),–
C=C[C@H]1[C@H](O[C@@H]2O[C@H](CO)[C@@H](O)[C@H](O)[C@H]2O)OC=C(C(=O)OC)[C@H]1C[C@@H]1c2cc(O)c(O)cc2CCN1C(C)=O,2.33% (inactive),–
CC(C)C(N)C(=O)OCCOCn1cnc2c(=O)[nH]c(N)nc21 (stereo not drawn),1.16% (inactive),–
C[C@@H]1O[C@@H](O[C@H]2[C@H](O)[C@@H](O[C@@H]3O[C@H](CO)[C@@H](O)[C@H](O[C@@H]4O[C@H](CO)[C@@H](O)[C@H](O)[C@H]4O)[C@H]3O)[C@H](O[C@H]3CC[C@@]4(C)C(=CC[C@@H]5C4CC[C@@]4(C)C5C[C@@H]5OC6(CC[C@@](C)(CO[C@@H]7O[C@H](CO)[C@@H](O)[C@H](O)[C@H]7O)O6)[C@@H](C)[C@@H]54)C3)O[C@@H]2CO)[C@H](O)[C@H](O)[C@H]1OC1OC(CO)C(O)C(O)C1O (stereo partly drawn),-4.6% (inactive),–
CC(C)CC1NC(=O)C(C)NC(=O)C(CC(C)C)OC(=O)CCCNC1=O (stereo not drawn),-5.55% (inactive),–
CC1OC(OC2CCC3(C)C(CCC4(C)C3CC=C3C5CC(C)(C)CCC5(C(=O)OC5OC(CO)C(O)C(O)C5O)CCC34C(=O)O)C2(C)C)C(O)C(O)C1O (stereo not drawn),-0.856% (inactive),–
COc1ccc(CNC(=O)c2cc(-c3cncc(C)c3)ncc2-c2nccs2)nc1OC,-57.9% (inactive),–
Cc1cc(C(=O)Nc2cccc(C(=O)Nc3cccc(C(F)(F)F)c3)c2)on1,2.99% (inactive),–
COc1cc2c(cc1O)[C@H](c1ccc(O[C@@H]3O[C@H](CO)[C@@H](O)[C@H](O)[C@H]3O)c(OC)c1)[C@@H](CO)[C@](O)(CO)C2,2.27% (inactive),–
CC(=O)OC1C(c2ccccc2)CCC(c2ccccc2)C1OC(C)=O (stereo not drawn),-10.8% (inactive),–
C=C1CC[C@@H]2[C@@](C)(CO[C@@H]3O[C@H](CO)C(O)[C@H](O)C3O)[C@H](O)CC[C@@]2(C)[C@@H]1CC/C(C)=C/CO (stereo partly drawn),1.32% (inactive),–
CC(C)(C)NS(=O)(=O)c1cncc(-c2cc(F)c3nc(N)nn3c2)c1,-1.27% (inactive),–
CC(=O)O[C@@H]1c2c(C)coc2C(=O)[C@@]23O[C@@H]2CC[C@H](C)[C@@]13C,2.56% (inactive),–

SMILES,max response,Potency
C/C=C/c1cc(OC)c2c(c1)[C@@H](C)[C@@H](c1ccc(O)c(OC)c1)O2,-109% (inactive),–
CCOc1cc(C(=O)N2CCC(N3CCN(C)CC3)CC2)ccc1Nc1ncc2c(n1)N(C1CCCC1)c1ccccc1C(=O)N2C,–,11600 nM (active)
O=C(Nc1ccc(S(=O)(=O)Nc2ccccc2Cl)c(Cl)c1)c1ccccn1,-10.8% (inactive),–
CC1=CCC2C(C)(C)CCC[C@]2(C)[C@@]12CC[C@](C)(CC(=O)O)O2 (stereo partly drawn),-11.7% (inactive),–
CC1CC[C@]2(C(=O)O)CC[C@]3(C(=O)O)C(=CCC4[C@@]5(C)CC[C@H](OC6OC(C)C(O)C(OC7OC(CO)C(O)C(O)C7O)C6O)C(C)(C)C5CC[C@]43C)C2C1C (stereo partly drawn),-0.0822% (inactive),–
C/C1=C\CCC(C)CCO[C@@H]2O[C@H](CO[C@@H]3OC[C@H](O)[C@H](O)[C@H]3OC1=O)[C@@H](O)[C@H](O)[C@H]2O (stereo partly drawn),2.77% (inactive),–
C[C@H]1CC(=O)Nc2cccc(-c3cnn(C(C)(C)C)c3)c2N1,2.23% (inactive),–
Cc1cccc(Oc2cnc(=O)[nH]c2)c1,2.27% (inactive),–
CC(=O)N[C@H]1[C@H](O[C@H]2CC[C@@]3(C)C(CC[C@]4(C)C3CC=C3[C@@H]5CC(C)(C)CC[C@]5(C(=O)OC5OCC(O)C(O)C5O)CC[C@]34C)C2(C)C)O[C@H](COC2OC(C)C(O)C(OC3OC(C)C(O)C(O)C3O)C2O)[C@@H](O)[C@@H]1O (stereo partly drawn),-2.57% (inactive),–
COc1ccc(-c2c(-c3cc(C(=O)O)ccn3)ncn2C)cc1,-1.7% (inactive),–
COc1cc2oc(-c3ccc(O)cc3O)cc2c(OC)c1CC=C(C)C,3% (inactive),–
CC(C)[C@@H]1C(=O)N(S(C)(=O)=O)[C@@H]2CCN(C(=O)/C=C/CN3CCCCC3)[C@H]21,-1.35% (inactive),–
O=C(Nc1c(-c2cccs2)nc2ccccn12)c1ccc(Cl)cc1,-117% (inactive),–
C[C@@H]1O[C@@H](O[C@@H]2[C@@H](O)[C@H](O[C@H]3[C@H](O[C@H]4CC[C@@]5(C)C(CC[C@]6(C)C5CC=C5[C@@H]7CC(C)(C)CC[C@]7(C(=O)O[C@@H]7O[C@H](CO)[C@@H](O)[C@H](O)[C@H]7O[C@@H]7O[C@@H](C)[C@H](O[C@@H]8O[C@@H](C)[C@H](O)[C@@H](O)[C@H]8O)[C@@H](O)[C@H]7O)CC[C@]56C)[C@@]4(C)CO)O[C@H](C(=O)O)[C@@H](O)[C@@H]3O)O[C@H](CO)[C@H]2O)[C@H](O)[C@H](O)[C@H]1O (stereo partly drawn),-2.3% (inactive),–
CC[C@H]1OC(=O)[C@](C)(F)C(=O)[C@H](C)[C@@H](O[C@@H]2O[C@H](C)C[C@H](N(C)C)[C@H]2O)[C@](C)(OC)C[C@@H](C)C(=O)[C@@H](C)[C@H]2N(CCCCn3cc(-c4cccc(N)c4)nn3)C(=O)O[C@]12C,–,1460 nM (active)
CC1(C)CC2C(O)c3cocc3CC(C)(O)C2C1 (stereo not drawn),3.14% (inactive),–
CC1OC(OC2C(CO)OC(OCC3OC(OC(=O)C45CCC(C)(C)CC4C4=CCC6C7(C)CCC(OC8OC(CO)C(O)C(OC9OC(CO)C(O)C(O)C9O)C8O)C(C)(C)C7CCC6(C)C4(C)CC5)C(O)C(O)C3O)C(O)C2O)C(O)C(O)C1OC1OC(CO)C(O)C(O)C1O (stereo not drawn),-0.594% (inactive),–
COCCOc1cnc2ccn([C@H](C)c3nnc4c(F)cc(-c5cnn(C)c5)cn34)c(=O)c2c1,1.47% (inactive),–
CCOc1cc2ncc(C#N)c(Nc3ccc(F)c(Cl)c3)c2cc1NC(=O)/C=C/CN(C)C,–,1640 nM (active)
